Experimental data published in PubChem BioAssay (NCI).
Where “and” joins values, the source holds several entries; their conditions need not be identical. Equal values may be shown once. Compounds without any hit were thinned out: in the full panel of roughly 83,000, 20% have a hit.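 Results are percent growth after 48 hours of single-concentration exposure. 100 means growth as in untreated cells, lower positive values show inhibition; negative values down to -100 show cell death.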 Calls of active or inactive are those of the source. How the source made its calls: active means growth percent below 10; inactive means the rest.

How the values were obtained:
Test in all cases: NCI-60 one-dose screen, 48 h (100 = growth as untreated, 0 = no growth, -100 = all killed)
Conditions in all cases: 10 µM unless noted
NCI-H23 lung = test system: NCI-H23 lung
NCI-H226 lung = test system: NCI-H226 lung
NCI-H322M lung = test system: NCI-H322M lung
HOP-62 NSCLC = test system: HOP-62 NSCLC
NCI-H460 lung = test system: NCI-H460 lung
HOP-92 NSCLC = test system: HOP-92 NSCLC
NCI-H522 lung = test system: NCI-H522 lung
A549/ATCC NSCLC = test system: A549/ATCC NSCLC
786-0 renal = test system: 786-0 renal
COLO 205 colon = test system: COLO 205 colon
DU-145 prostate = test system: DU-145 prostate
K-562 leukemia = test system: K-562 leukemia
MALME-3M melanoma = test system: MALME-3M melanoma
MDA-MB-231 breast = test system: MDA-MB-231 breast
RXF 393 renal = test system: RXF 393 renal
SF-268 CNS = test system: SF-268 CNS
SF-295 CNS = test system: SF-295 CNS
SF-539 CNS = test system: SF-539 CNS
UACC-257 melanoma = test system: UACC-257 melanoma
M14 melanoma = test system: M14 melanoma

Row | Compound | growth (NCI-H23 lung) | growth (NCI-H226 lung) | growth (NCI-H322M lung) | growth (HOP-62 NSCLC) | growth (NCI-H460 lung) | growth (HOP-92 NSCLC) | growth (NCI-H522 lung) | growth (A549/ATCC NSCLC) | growth (786-0 renal) | growth (COLO 205 colon) | growth (DU-145 prostate) | growth (K-562 leukemia) | growth (MALME-3M melanoma) | growth (MDA-MB-231 breast) | growth (RXF 393 renal) | growth (SF-268 CNS) | growth (SF-295 CNS) | growth (SF-539 CNS) | growth (UACC-257 melanoma) | growth (M14 melanoma)
1 | O=[N+]([O-])c1ccc(N2CCN=N2)cc1 | 99.6% (inactive) | 96% (inactive) | 88% (inactive) | 82.9% (inactive) | 98.9% (inactive) | 89% (inactive) | 78.8% (inactive) | 82.2% (inactive) | 84.8% (inactive) | 92.7% (inactive) | 88.2% (inactive) | 63.6% (inactive) | 106% (inactive) | 80.4% (inactive) | 109% (inactive) | 85.8% (inactive) | 97.1% (inactive) | 93.4% (inactive) | 91.5% (inactive) | 82.7% (inactive)
2 | COCCNC(C)=O | 107% (inactive) | 90.3% (inactive) | 108% (inactive) | 98.4% (inactive) | 102% (inactive) | 102% (inactive) | 96.6% (inactive) | 104% (inactive) | 97.5% (inactive) | 108% (inactive) | 112% (inactive) | 105% (inactive) | 114% (inactive) | 99.2% (inactive) | 104% (inactive) | 101% (inactive) | 96.3% (inactive) | 99.5% (inactive) | 112% (inactive) | 109% (inactive)
3 | C(=N\OCCc1ccccc1)/c1ccccn1 | 109% (inactive) | 121% (inactive) and 108% (inactive) | 138% (inactive) and 105% (inactive) | 127% (inactive) | 103% (inactive) and 111% (inactive) | 103% (inactive) | 112% (inactive) and 102% (inactive) | 102% (inactive) and 101% (inactive) | 96.7% (inactive) and 97.1% (inactive) | 135% (inactive) and 115% (inactive) | 111% (inactive) and 106% (inactive) | 115% (inactive) | 153% (inactive) and 95.9% (inactive) | 124% (inactive) and 112% (inactive) | 116% (inactive) and 119% (inactive) | 107% (inactive) and 105% (inactive) | 96.6% (inactive) | 104% (inactive) and 93.6% (inactive) | 109% (inactive) and 104% (inactive) | 115% (inactive) and 117% (inactive)
4 | CCOCCC(=O)O | 110% (inactive) | 99.4% (inactive) | 113% (inactive) | 115% (inactive) | 102% (inactive) | 80.5% (inactive) | 102% (inactive) |  | 103% (inactive) | 110% (inactive) | 121% (inactive) | 108% (inactive) | 116% (inactive) | 105% (inactive) | 108% (inactive) | 112% (inactive) | 102% (inactive) | 102% (inactive) | 114% (inactive) | 102% (inactive)
5 | OCCCc1ccccc1 | 107% (inactive) | 99% (inactive) | 76.2% (inactive) | 101% (inactive) | 112% (inactive) | 94.7% (inactive) | 110% (inactive) |  | 110% (inactive) | 94.1% (inactive) | 118% (inactive) | 121% (inactive) | 75.8% (inactive) | 97.8% (inactive) | 105% (inactive) | 108% (inactive) | 107% (inactive) | 112% (inactive) | 102% (inactive) | 100% (inactive)
6 | Nc1ccccc1SC1CC(=O)N(c2ccc(I)cc2)C1=O (stereo unspecified) | 89.8% (inactive) | 102% (inactive) | 108% (inactive) | 80.5% (inactive) | 92.6% (inactive) | 100% (inactive) | 77.4% (inactive) |  | 105% (inactive) | 95.3% (inactive) | 92.7% (inactive) | 82.9% (inactive) | 75.6% (inactive) | 91% (inactive) | 115% (inactive) | 84.1% (inactive) | 93.8% (inactive) | 89.6% (inactive) | 89.2% (inactive) | 88% (inactive)
7 | NCCCCCC(=O)O | 97.6% (inactive) and 104% (inactive) and 92.2% (inactive) | 101% (inactive) [middle of 4 runs] |  | 99.7% (inactive) and 105% (inactive) and 97.7% (inactive) |  | 97.2% (inactive) and 90.1% (inactive) | 100% (inactive) [middle of 4 runs] | 94.1% (inactive) and 100% (inactive) and 99.7% (inactive) | 107% (inactive) [middle of 4 runs] | 114% (inactive) and 104% (inactive) and 95.2% (inactive) | 124% (inactive) [middle of 4 runs] | 112% (inactive) [middle of 4 runs] |  | 112% (inactive) and 105% (inactive) and 109% (inactive) | 110% (inactive) and 113% (inactive) and 127% (inactive) |  | 104% (inactive) [middle of 4 runs] | 101% (inactive) [middle of 4 runs] | 102% (inactive) and 96.4% (inactive) and 105% (inactive) | 106% (inactive) [middle of 4 runs]
8 | O=c1[nH]c(=O)c2[nH]c(=O)[nH]c2[nH]1 | 92.8% (inactive) | 93.2% (inactive) | 101% (inactive) | 105% (inactive) | 104% (inactive) | 89.9% (inactive) | 112% (inactive) |  | 94.2% (inactive) | 105% (inactive) | 107% (inactive) | 135% (inactive) | 93.2% (inactive) | 101% (inactive) | 84.6% (inactive) | 103% (inactive) | 98.3% (inactive) | 97.7% (inactive) | 107% (inactive) | 
9 | CCN(CC)C(=S)SCCO | 93.3% (inactive) | 99.3% (inactive) | 97.1% (inactive) | 104% (inactive) | 104% (inactive) | 109% (inactive) | 95.5% (inactive) |  | 104% (inactive) | 114% (inactive) | 107% (inactive) | 97% (inactive) | 99.7% (inactive) | 101% (inactive) | 106% (inactive) | 102% (inactive) | 106% (inactive) | 102% (inactive) | 96.3% (inactive) | 106% (inactive)
10 | O=C1c2cccnc2-c2ncccc21 | 105% [100 µM] (inactive) | 90% [100 µM] (inactive) | 101% [100 µM] (inactive) | 96.9% [100 µM] (inactive) | 111% [100 µM] (inactive) | 96.7% [100 µM] (inactive) | 104% [100 µM] (inactive) |  | 93.1% [100 µM] (inactive) | 123% [100 µM] (inactive) | 112% [100 µM] (inactive) | 115% [100 µM] (inactive) | 103% [100 µM] (inactive) | 118% [100 µM] (inactive) | 109% [100 µM] (inactive) | 106% [100 µM] (inactive) | 103% [100 µM] (inactive) | 104% [100 µM] (inactive) | 98% [100 µM] (inactive) | 104% [100 µM] (inactive)
11 | C(#CCN1CCOCC1)CCCN1CCOCC1 | 109% (inactive) and 105% (inactive) | 100% (inactive) and 115% (inactive) | 119% (inactive) and 99% (inactive) | 93.5% (inactive) and 99.9% (inactive) | 114% (inactive) and 111% (inactive) |  | 105% (inactive) and 95.4% (inactive) | 105% (inactive) and 100% (inactive) | 110% (inactive) and 100% (inactive) | 105% (inactive) and 104% (inactive) | 109% (inactive) and 117% (inactive) | 114% (inactive) and 113% (inactive) | 117% (inactive) and 88.9% (inactive) | 96.7% (inactive) and 106% (inactive) | 110% (inactive) and 119% (inactive) | 105% (inactive) and 104% (inactive) | 113% (inactive) and 106% (inactive) | 104% (inactive) and 91.7% (inactive) | 97.5% (inactive) and 101% (inactive) | 105% (inactive) and 98% (inactive)
12 | COc1cc([C@@H]2c3cc4c(cc3[C@H](O)[C@H]3COC(=O)[C@@H]23)OCO4)cc(OC)c1OC | 12.2% (inactive) and 13.6% (inactive) | 51.8% (inactive) and 45.6% (inactive) | 38.9% (inactive) and 23.5% (inactive) | 15.7% (inactive) | 4.7% (active) and -1.68% (active) | 37.5% (inactive) and -7.61% (active) | -13.6% (active) and -44.2% (active) |  | 44.1% (inactive) and -74.9% (active) | -45.7% (active) and -74.4% (active) | 27.1% (inactive) and -27.4% (active) | 8.28% (active) and 25.4% (inactive) | 7.77% (active) and 69.7% (inactive) | 36.9% (inactive) and 17.5% (inactive) | 39.6% (inactive) and 28.2% (inactive) | 27.1% (inactive) and 24.4% (inactive) | 34.1% (inactive) and -22.3% (active) | -30.4% (active) and -4.79% (active) | 18.6% (inactive) and 57.2% (inactive) | 
